According to PubChem BioAssay AID652016 (National Center for Advancing Translational Sciences (NCATS), 2013):
Inconclusive results are not listed. Activity calls are given as the source filed them. Calls follow the shape of the dose curve; as a rule, active = well fitted inhibition curve with a large enough effect; inconclusive = small, poorly fitted or top-dose-only effect; inactive = flat fitted curve, though single readings scatter.

Each compound was assayed against Luciferin 4-monooxygenase (Photinus pyralis) (UniProt P08659) (assay: qHTS Assay for Inhibitors of Firefly Luciferase from the GSK Published Protein Kinase Inhibitor Set). Conditions: purified firefly luciferase, luminescence inhibition; series mostly up to 57.5 µM; activity change, negative = inhibition: at the top concentration.
Sequence of Luciferin 4-monooxygenase (Photinus pyralis) (P08659 whole entry, looked up): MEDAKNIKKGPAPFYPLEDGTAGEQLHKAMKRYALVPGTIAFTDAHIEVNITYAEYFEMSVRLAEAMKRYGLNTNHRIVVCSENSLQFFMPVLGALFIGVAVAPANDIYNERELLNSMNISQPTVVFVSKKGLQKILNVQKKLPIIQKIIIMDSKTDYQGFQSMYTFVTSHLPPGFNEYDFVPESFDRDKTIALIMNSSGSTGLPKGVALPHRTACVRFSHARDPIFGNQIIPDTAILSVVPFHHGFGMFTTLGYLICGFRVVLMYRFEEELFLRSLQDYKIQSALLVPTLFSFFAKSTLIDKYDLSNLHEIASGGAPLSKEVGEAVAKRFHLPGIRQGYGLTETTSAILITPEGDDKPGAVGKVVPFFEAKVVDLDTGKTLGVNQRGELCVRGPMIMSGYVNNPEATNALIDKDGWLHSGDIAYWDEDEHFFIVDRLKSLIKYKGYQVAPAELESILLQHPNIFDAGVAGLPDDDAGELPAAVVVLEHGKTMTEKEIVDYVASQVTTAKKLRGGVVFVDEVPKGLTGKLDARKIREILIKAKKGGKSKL
Description: FLuc (firefly luciferase) is the prototypical bioluminescent reporter gene from Photinus pyralis.[1] The enzyme catalyzes the oxidation luciferin via luciferin-AMP to produce light. FLuc is used in cell-based reporter gene-based assays for screening small molecule chemical libraries. However, small molecule luciferase inhibitors present in most large chemical libraries are often enriched in the output of high throughput screens using this reporter sometimes complicating interpretation and candidate selection.
RLuc is a bioluminescent reporter gene luciferase from Renilla reniformis, also known as the sea pansy. RLuc uses the luciferin substrate coelenterazine. RLuc is often used in combination with the nonhomologous luciferase FLuc (firefly luciferease) as a trasfection or pathway normalization control. Recently, non-homologous reporters have been described for high throughput screening 'coincidence' reporter gene strategies.
1. Fan F, Wood KV (2007) Bioluminescent assays for high-throughput screening. Assay Drug Dev Technol 5: 127-136.
2. Thorne N, Inglese J, Auld DS (2010) Illuminating insights into firefly luciferase and other bioluminescent reporters used in chemical biology. Chem Biol 17: 646-657.
3. […] Chem Biol 19: 1060-1072.
4. Michelini E, Cevenini L, Mezzanotte L, Coppa A, Roda A (2010) Cell-based assays: fuelling drug discovery. Anal Bioanal Chem 398: 227-238.
5. Cheng KC, Inglese J (2012) A coincidence reporter-gene system for high-throughput screening. Nat Methods 9: 937.
Biochemical firefly luciferase enzyme assay
NCGC Assay Protocol Summary:
Reagents: 50mM Tris acetate, pH 7.5; 10mM Mg acetate; 10uM D-luciferin (Sigma #L9504); 10uM ATP; 0.01% Tween-20; 0.05% BSA; 10nM P. pyralis luciferase (Sigma #L9506)
Control compounds used were two known firefly luciferase inhibitors (compounds (2) and (5) in Auld et al., 2010), and DMSO.
Three microliters containing firefly luciferase substrates in buffer (final concentrations: 50mM Tris acetate, pH 7.5, 10mM Mg acetate, 0.01% Tween-20, 0.05% BSA, 10uM D-luciferin, and 10uM ATP) are dispensed into each well of a Greiner white, solid-bottom 1536-well format plate using a flying reagent dispenser (FRD). These assay plates were then treated with 23nL of compound or DMSO using a Kalypsys pin tool, which allows for delivery of a 7-point interplate titration of each compound to the assay plates (quantitative HTS), with final compound concentrations ranging from approximately 60uM to 300pM. One microliter of firefly luciferase in 50mM Tris-acetate buffer was then delivered by FRD to each well for a final enzyme concentration of 10nM. Luciferase activity was then measured using an Envision plate reader (PerkinElmer), with an average incubation time of 5 min.
% is scaled to controls: 0 for no effect and ±100 for the full control effect; potency is read from the fitted curve at half-maximal effect.

Activity change, negative = inhibition, inactive:
CC(Oc1cc(-n2cnc3ccc(OC4CCN(C)CC4)cc32)sc1C(N)=O)c1ccccc1Cl (stereo not given) 4.46%
N#Cc1c(NC(=O)CN2CCOCC2)sc2c1CCCC2 -8.28%
NCc1ccc(-c2nc(-c3ccc(Cl)c(O)c3)c(-c3ccncc3)[nH]2)cc1 -11.5%
COc1cc(N2CCN(C(C)C)CC2)ccc1Nc1nc(Nc2ccc(F)cc2C(=O)NCC(O)CO)c2cc[nH]c2n1 (stereo not given) 21.9%
CNC(=O)c1ncccc1Nc1nc(Nc2cc3c(cc2OC)CCCN3C(=O)CN(C)C)nc2[nH]ccc12 14.4%
CCn1c(-c2nonc2N)nc2c(N3CCCC3)nccc21 11.3%
Cc1cc(-c2ccccn2)cc(C)c1C=Cc1cncc(-c2nn[nH]n2)c1 -18.8%
CCn1c(-c2nonc2N)nc2c(C#CC(C)(C)O)nc(OC(CN)c3ccccc3)cc21 (stereo not given) 24.3%
Nc1nc(-c2cccc(Cl)c2)c(-c2ccc3ncccc3n2)s1 2.24%
Cc1ccc2c(-c3ccnc(Nc4ccc5c(c4)OCCO5)n3)c(-c3ccc(C(F)(F)F)cc3)nn2n1 -0.549%
COc1cc(C=NNc2ncnc3c2cnn3-c2ccccc2)ccc1O -18.7%
COc1cc(C)c(N(C)C(=O)CN(C)C)cc1Nc1nc(Nc2cccc(F)c2C(N)=O)c2cc[nH]c2n1 -2.27%
CN1CCN(Cc2ccc(-c3cc4ncnc(Nc5ccc(OCc6cccc(F)c6)c(Cl)c5)c4s3)o2)CC1 -3.12%
COc1ccc2nc3c4nc5ccc(OC)cc5c4c4c(=O)[nH]c(=O)c4c3c2c1 -4.51%
Cc1cc(Cl)cc2c(N=Nc3ccc(S(N)(=O)=O)cc3)c(O)[nH]c12 2.74%
O=C1NC(=O)C(c2ccc(Cl)cc2)=C1Nc1ccc(Cl)c(C(=O)O)c1 -1.4%
Cc1ccc(C(=O)NC(C)C)cc1-c1ccc(C(=O)NCC2CC2)cc1 1.37%
Cc1nnc(-c2cccc(-c3ccc(C(=O)NCC4CC4)cc3)c2)o1 -8%
COc1ccc2cc(-c3c(-c4ccncc4)nc(-c4ccc(S(C)(=O)=O)cc4C)n3C)ccc2c1 -2.8%
c1ccc(-c2nc3n(c2-c2ccc4c(c2)OCO4)CCC3)nc1 -4.35%
CCn1c(-c2nonc2N)nc2c(C#CC(C)(C)O)nc(CN3CCCC3)cc21 9.71%
COc1ccc2ncn(-c3cc(OC(C)c4ccccc4C(F)(F)F)c(C(N)=O)s3)c2c1 (stereo not given) 13.7%
CCn1c(-c2nonc2N)nc2cncc(C(=O)N3CCNCC3)c21 4.9%
CN1CCC(C(=O)Nc2n[nH]c3nnc(-c4ccccc4)cc23)CC1 4.91%
COc1cc2ncn(-c3cc(OCc4ccccc4Cl)c(C(N)=O)s3)c2cc1OC 8.26%
CS(=O)(=O)Nc1ccc(-c2cc(-c3ccccc3)cc(C(N)=O)c2N)cc1 24.7%
NC(=O)c1ccc2c(-c3ccnc(NCCCO)n3)c(-c3ccc(F)cc3)nn2c1 -9.6%
Cc1ccc2[nH]c(O)c(N=Nc3ccc(S(N)(=O)=O)cc3)c2c1 -6.27%

Potency, active:
NC(=O)c1cccc(Nc2nccc(Nc3cccc(F)c3)n2)c1 0.73 µM
c1ccc(Nc2ncc(-c3ccccc3)o2)cc1 0.259 µM
Fc1ccc(-c2nn3ccccc3c2-c2ccncc2)cc1 1.16 µM
NS(=O)(=O)c1cccc(Nc2cc(-c3ccc(F)cc3)[nH]n2)c1 11.6 µM
Nc1nc(-c2ccccn2)c(-c2ccc3ncccc3n2)s1 32.6 µM
COc1ccc(Nc2ncc(-c3ccccc3)o2)cc1OC 5.8 µM
CN(C)CCOc1ccc(-c2nc(-c3ccc4c(c3)CCC4=NO)c(-c3ccncc3)[nH]2)cc1 14.6 µM
COC(=O)c1ccc2c(c1)/C(=C/c1cc(Br)c(O)c(Br)c1)C(=O)N2 20.6 µM
CN(c1ccc(NC(=O)Nc2c(Cl)cccc2Cl)cc1)c1ccnc(Nc2cccc(CS(C)(=O)=O)c2)n1 0.58 µM
Cc1ccc(Nc2ccnc(Nc3cccc(C(N)=O)c3)n2)cc1O 1.46 µM

Potency, inactive:
CN1CCC(C(=O)Nc2n[nH]c3nc(-c4ccc(O)cc4)c(Br)cc23)CC1
Nc1ncnc2occ(-c3ccc(NC(=O)Nc4cc(C(F)(F)F)ccc4F)cc3)c12
